Among all 48,000 compounds or so, about 13,000 (27%) showed an effect of 50% or more. This is one part of the list.
System: Wolbachia pipientis
Test: Anti-Wolbachia Cell-Based Screen
Type: functional
Parameters: scale not given: in the data most compounds retested in dose-response had high values
Details: 5 µM

In order of falling “Percent Effect” value:
1. CCc1noc(-c2cccc(C(=O)O)c2)n1  137.4%
2. O=C(C1CC(=O)N(c2n[nH]c3cc(Br)ccc23)C1)N1CCSCC1 (stereo unspecified)  118.9%
3. CCc1nc(-c2cccc(C(=O)O)c2)no1  110.9%
4. Cc1cc(-c2ccc(C(=O)O)cc2)nc(C2CCN(C(C)C)CC2)n1  108.9%
5. COc1ccc(CN(C)[C@@H]2CN(C(=O)c3cncs3)C[C@H]2O)cc1  107.9%
6. CC(C)C(C)N(C)C(=O)COc1ccccc1C#N (stereo unspecified)  106.3%
7. Cc1cc(-c2cccc(C(=O)O)c2)nc(C2CCN(C(C)C)CC2)n1  102.4%
8. CC(CNC(=O)OC(C)(C)C)N(C)C(=O)COc1ccccc1C#N (stereo unspecified)  101.4%
9. Cc1ccc(CN2Cc3nccn3CC(Cn3cncn3)C2)s1.O=C(O)C(F)(F)F (stereo unspecified)  96.42%
10. CCS(=O)(=O)CC(C)N(C)C(=O)COc1ccccc1C#N (stereo unspecified)  95.28%
11. Cc1ccc(CN2Cc3nccn3CC(Cn3cccn3)C2)s1.O=C(O)C(F)(F)F (stereo unspecified)  93.7%
12. O=C(C1CC(=O)N(c2n[nH]c3cc(Br)ccc23)C1)N1CCCC1 (stereo unspecified)  93.67%
13. O=C(C1CC(=O)N(c2n[nH]c3cc(Br)ccc23)C1)N1CCOCC1 (stereo unspecified)  93.25%
14. COc1ccc(CN(C)[C@@H]2CN(C(=O)c3cnn(C)c3)C[C@H]2O)cc1  88.16%
15. O=C(C1CCN(c2ccnc3ccc(Br)cc23)CC1)N1CCOCC1  20.8%
16. O=C(N[C@H]1CN(C2CCOCC2)C[C@@H]1C1CC1)c1cc(O)no1  17.55%
17. CCC(Nc1nc(C(F)(F)F)nc2ccccc12)C(=O)O (stereo unspecified)  14.92%
18. CC(Oc1ccccc1C#N)C(=O)NC1CC1 (stereo unspecified)  12.68%
19. CCOc1ncccc1NC(=O)c1cc(C)c(C)s1  7.979%
20. O=C(C1CC(=O)N(c2ccccc2Br)C1)N1CCCCCC1 (stereo unspecified)  6.985%
21. COc1ccccc1C1CNC(=O)c2nc(-c3nccn3C)[nH]c2C1 (stereo unspecified)  6.875%
22. CCc1noc(-c2ccc(SCC(=O)O)nc2)n1  5.745%
23. O=C(C1CC(=O)N(c2ccccc2Br)C1)N1CCN(CC(F)(F)F)CC1 (stereo unspecified)  5.588%
24. Cc1c(NCC(C)(C)C)cccc1C(=O)N(C)Cc1ncnn1C  4.357%
25. CCNC(=O)NC1CCC(Oc2ccccc2C#N)CC1 (stereo unspecified)  4.038%
26. O=C(C1CC(=O)N(C2CC2)C1)N1CCC(Oc2ccccc2Cl)CC1 (stereo unspecified)  2.803%
27. Cc1cc(-c2ccc(C(=O)O)cc2)nc(C2CCCN(C(C)C)C2)n1 (stereo unspecified)  2.794%
28. O=C(Cn1cncn1)NCC1(O)CCCc2ccccc21 (stereo unspecified)  1.206%
29. Cc1ncsc1C(=O)NC1CCN(CC(=O)NCc2ccccc2)CC1  0.6366%
30. Cc1ncsc1CCN(C)Cc1cc2n(n1)CCN(S(C)(=O)=O)C2  0.3281%
31. COc1ccccc1OCC(=O)n1ncc(C#N)c1N  -0.431%
32. Cn1cc(C(=O)N2CCCCC2CCc2ccccc2)cn1 (stereo unspecified)  -0.576%
33. COC(=O)c1cccc(-c2nc(CC3CCN(C)CC3)no2)c1  -1.18%
34. Cc1ccc(Cl)cc1S(=O)(=O)NCc1cnc(N(C)C)n1C  -1.472%
35. COc1ccc(CN(C)[C@@H]2CN(C(=O)c3cccs3)C[C@H]2O)cc1  -2.392%
36. Cn1cc(C(=O)N2CCCCC2CCc2ccc(O)cc2)cn1 (stereo unspecified)  -2.601%
37. CNC(=O)c1cccc(CNC(=O)C2CC(=O)N(CCN(C)C)C2)c1 (stereo unspecified)  -3.95%
38. CCN(CC)C(=O)c1ccc(COc2ccccc2C#N)o1  -6.305%
39. O=C(O)C(F)(F)F.O=C([C@H]1CN(Cc2ccoc2)C[C@H]2OCC[C@@H]12)N1CCCCO1  -7.154%
40. CN(C)CC(C)(C)CN1CCC(c2ccnc(-c3cccc(O)c3)c2)C1 (stereo unspecified)  -7.648%
41. CCN(CC)CC1CN(Cc2ccc(C)s2)Cc2nccn2C1.O=C(O)C(F)(F)F.O=C(O)C(F)(F)F (stereo unspecified)  -7.962%
42. COc1ccc(Br)cc1CCC(=O)N1CCSCC1  -8.265%
43. Cc1ccc(-c2csc(-c3cccc(C(=O)O)c3)n2)cc1  -9.33%
44. CNC(=O)C(C)(C)CNC(=O)Nc1ccc(C)cn1  -9.639%
45. CC(C)(C)OC(=O)NCCNC(=O)c1cnc(-c2ccccc2)nc1  -9.911%
46. CC(C)Oc1ccccc1CNC(=O)N(C)C(C)CS(C)(=O)=O (stereo unspecified)  -10.62%
47. COc1ccc([C@@H]2CN(C(=O)CCCc3cn[nH]c3)C[C@H]2N(C)C)cc1  -10.76%
48. Cc1ccc(C(NC(=O)CC2CCN(C(C)C)CC2)C(=O)O)cc1 (stereo unspecified)  -11.69%
49. COc1ccc(OC)c(-c2csc(-c3cccc(C(=O)O)c3)n2)c1  -14.75%
50. O=C(c1ccc(Cn2cc(Br)cn2)cc1)N1CCOCC1  -22.08%
51. CCN1CC[C@@]2(C(=O)N3CCCC3)CCN(S(C)(=O)=O)CC[C@@H]12.O=C(O)C(F)(F)F  -22.27%
